Drawing on ChEMBL document CHEMBL1157539, “Thousands of chemical starting points for antimalarial lead identification” (Nature, 2010), this text covers Inhibition for 30 compounds.

Assay type in all cases: functional
Experiment [1] deals with Plasmodium falciparum. Briefly: GSK_TCMDC: Inhibition of Plasmodium falciparum 3D7 in whole red blood cells, using parasite LDH activity as an index of growth. Test compounds present at 2uM.
For experiment [2], the system named is Plasmodium falciparum. In words: GSK_TCMDC: Inhibition of Plasmodium falciparum Dd2 in whole red blood cells, using parasite LDH activity as an index of growth. Test compounds present at 2uM.
The subject of the next experiment is HepG2. In words: GSK_TCMDC: Percent inhibition of human HepG2 cell line. Test compounds present at 10uM.

One may read the Inhibition as the relative decrease from the control value, in per cent. Low values mean a weak effect, high ones a strong effect. `O=C(Nc1cccc(C(F)(F)F)c1)c1cccc(S(=O)(=O)NCC2CCN(CC3CCCCC3)CC2)c1.O=C(O)C(F)(F)F`: the Inhibition in the experiment on Plasmodium falciparum [1] is reported as 97%; in the experiment with Plasmodium falciparum [2] it was 5%; in the experiment on HepG2 it was 27%.

For `CC(C)C1C(=O)N(S(C)(=O)=O)C2CCN(C(=O)c3ccc(CN4CCCCC4)c([N+](=O)[O-])c3)C12.Cl` (stereo not given), the Inhibition came out at 100% in the experiment on Plasmodium falciparum [1], 100% with Plasmodium falciparum [2] and 10% with HepG2.

On to `COc1ccc(-c2onc(C(F)(F)F)c2-c2cc3ccccc3o2)c(O)c1`, for which the Inhibition in the experiment on Plasmodium falciparum [1] came to 93%; in the experiment with Plasmodium falciparum [2], 15%; in the experiment on HepG2, 6%.

For the compound `CC(C)CN1CCCN(Cc2cccc(NC(=O)c3cc4ccccc4s3)c2)CC1.O=C(O)C(F)(F)F`, the figures for the Inhibition in the experiment on Plasmodium falciparum [1], in the experiment with Plasmodium falciparum [2] and in the experiment on HepG2 were 87%, 6% and 5%, respectively.

In the case of `O=C(/C=C/c1ccc(Cl)cc1)NCCCCCN1CCC(C(=O)Nc2cccc(Cl)c2)CC1`, the values for the Inhibition in the experiment with Plasmodium falciparum [1], with Plasmodium falciparum [2] and in the experiment with HepG2 were 97%, 0% and 22%, respectively.

`O=C(Nc1cccc(CN2CCN(C(=O)c3cccc(F)c3)CC2)c1)c1ccco1.O=C(O)C(F)(F)F`: the Inhibition with Plasmodium falciparum [1] turned out to be 88%; with Plasmodium falciparum [2] it was 55%; with HepG2 it was 7%.

As to `Cc1cccc2nc(-c3cccc(-c4cccc(NC(=O)Nc5ccsc5)c4)c3)[nH]c12`, the results for the Inhibition in the experiment with Plasmodium falciparum [1], in the experiment on Plasmodium falciparum [2] and in the experiment with HepG2 were 100%, 41% and 15%, respectively.

Take `O=C(O)C(F)(F)F.O=[N+]([O-])c1cnc(Nc2ccccc2O)nc1Nc1ccccc1O`: the Inhibition in the experiment with Plasmodium falciparum [1] worked out at 98%; in the experiment with Plasmodium falciparum [2], 80%; with HepG2, 24%.

`CCn1c(CN2CCN(Cc3ccccc3)CC2)nc2cc(NC(=O)c3cccs3)ccc21`: the Inhibition with Plasmodium falciparum [1] is recorded as 97%; in the experiment with Plasmodium falciparum [2] it was 95%; with HepG2, 0%.

On to `CCOC(=O)C1CCN(CCCNC(=O)/C(=C/C=C/c2cc3cc(Cl)c(Cl)cc3[nH]2)OC)CC1`, for which the Inhibition came to 87% in the experiment on Plasmodium falciparum [1], 78% with Plasmodium falciparum [2] and 23% in the experiment on HepG2.

As to `Cc1cc(NCCc2ccccc2)nc(NC(=N)Nc2ccccc2Cl)n1`, the Inhibition is on record as 100% in the experiment with Plasmodium falciparum [1], 7% with Plasmodium falciparum [2] and 20% in the experiment with HepG2.

`COc1ccc(-n2ccnc2SCC(=O)Nc2cc(C)ccc2C)c(OC)c1`: the Inhibition with Plasmodium falciparum [1] stood at 94%; in the experiment with Plasmodium falciparum [2], 93%; in the experiment on HepG2, 2%.

For `COc1ccc2nccc([C@@H](O)CN3CCC(NCc4ccc5c(c4)NC(=O)CS5)CC3)c2n1.O=C(O)C(=O)O`, the Inhibition was 100% in the experiment with Plasmodium falciparum [1], 34% with Plasmodium falciparum [2] and 1% in the experiment on HepG2.

Consider `Cc1noc(C)c1CN1CCCN(c2ccc3c(c2)CCN(Cc2ccc(-c4ncc[nH]4)cc2)CC3)CC1`, for which the Inhibition in the experiment on Plasmodium falciparum [1] was determined as 98%; with Plasmodium falciparum [2], 39%; in the experiment with HepG2, 1%.

As for `COc1ccc2nccc([C@@H](O)CN3CCC(NC(=O)C(c4ccsc4)N4CCN(c5ccccc5)CC4)CC3)c2c1` (stereo not given in full), the Inhibition was determined as 95% in the experiment with Plasmodium falciparum [1], 17% in the experiment on Plasmodium falciparum [2] and 24% in the experiment on HepG2.

As to `Cc1cccc2nc(-c3ccc(-c4cccc(NC(=O)c5cncn5C)c4)cc3)[nH]c12`, the Inhibition with Plasmodium falciparum [1] was determined as 100%; in the experiment on Plasmodium falciparum [2] it was 1%; in the experiment on HepG2 it was 2%.

As to `CCCCc1cc(NC2CCN(C)CC2)nc(Nc2ccccc2)n1`, the Inhibition in the experiment with Plasmodium falciparum [1] was 100%; with Plasmodium falciparum [2], 29%; in the experiment on HepG2, 7%.

Regarding `Cl.O=C(Nc1cccc(Cl)c1)OC1CCCN2CCCCC12` (stereo not given), the results for the Inhibition in the experiment with Plasmodium falciparum [1], with Plasmodium falciparum [2] and in the experiment with HepG2 were 85%, 0% and 6%, respectively.

With `OCCN1CCN(C(=S)Nc2ccccc2)CC1`, the Inhibition turned out to be 97% with Plasmodium falciparum [1], 7% in the experiment on Plasmodium falciparum [2] and 6% in the experiment on HepG2.

With `CCN(CC)C(=O)c1cnc(-c2ccccc2)nc1Oc1cccc(Cl)c1`, the Inhibition is 92% in the experiment on Plasmodium falciparum [1], 40% with Plasmodium falciparum [2] and 0% in the experiment on HepG2.

On to `CNC(=O)c1ccc2nc(C3CC3)n(CC3CCN(S(=O)(=O)c4cccc(Cl)c4)CC3)c2c1.O=C(O)C(F)(F)F`, for which the Inhibition in the experiment on Plasmodium falciparum [1] is 100%; with Plasmodium falciparum [2], 100%; in the experiment with HepG2, 0%.

With `CCOC(=O)c1ccc(NC(=O)Nc2cccc(-c3cccc(-c4nc5cccc(C)c5[nH]4)c3)c2)cc1`, the Inhibition in the experiment with Plasmodium falciparum [1] is 100%; in the experiment with Plasmodium falciparum [2], 99%; in the experiment with HepG2 it was 37%.

As to `CNc1ccc(CNCc2ccc(-c3ccc(-c4nc5cc(C(F)(F)F)ccc5[nH]4)cc3)cc2)cc1.O=C(O)C(F)(F)F`, the Inhibition with Plasmodium falciparum [1] is recorded as 100%; with Plasmodium falciparum [2] it was 98%; with HepG2, 53%.

Consider `CCCCCCN1CCC(NCc2ccc(C)cc2)CC1.O=C(O)C(F)(F)F`, for which the Inhibition is 93% in the experiment with Plasmodium falciparum [1], 4% with Plasmodium falciparum [2] and 16% in the experiment on HepG2.

As to `O=C1Nc2cccc3c2C1(CCCCN1CCC(c2c(-c4ccc(F)cc4)[nH]c4ccccc24)CC1)CCC3` (stereo not given), the results for the Inhibition in the experiment on Plasmodium falciparum [1], in the experiment on Plasmodium falciparum [2] and with HepG2 were 91%, 28% and 25%, respectively.

In the case of `CCc1ccc(S(=O)(=O)Nc2ccc(CCN(C)C3CCN(C)CC3)cc2)cc1`, the Inhibition in the experiment on Plasmodium falciparum [1] was determined as 86%; in the experiment on Plasmodium falciparum [2] it was 9%; with HepG2, 25%.

With `O=C(/C=C/c1ccc(Cl)c(Cl)c1)NCCCCCN1CCC(NC(=O)NC2CCCC2)CC1`, the Inhibition in the experiment on Plasmodium falciparum [1] stood at 99%; in the experiment with Plasmodium falciparum [2], 31%; with HepG2 it was 21%.

With `N#CCCN1CCN(Cc2cccc(-c3ccc(-c4nc5ccccc5[nH]4)s3)c2)CC1.O=C(O)C(F)(F)F`, the values for the Inhibition in the experiment with Plasmodium falciparum [1], in the experiment on Plasmodium falciparum [2] and in the experiment with HepG2 were 96%, 8% and 48%, respectively.

For `CC1(C)[C@H]2CC[C@@H](CNc3nc(NCC(=O)Nc4ccc5ccccc5c4)nc(N4CCC(N5CCCC5)CC4)n3)[C@@H]1C2`, the Inhibition in the experiment on Plasmodium falciparum [1] amounted to 93%; in the experiment with Plasmodium falciparum [2], 20%; in the experiment on HepG2 it was 6%.

`COc1cccc2c(NN=Cc3ccc(Cl)cc3)ccnc12`: the Inhibition in the experiment on Plasmodium falciparum [1] was 99%; with Plasmodium falciparum [2] it was 39%; with HepG2, 26%.
